Rows were chosen to be rich in hits. Some 10% of all compounds tested hit in one or more screens of this group.
GPT2 inh: Primary qHTS assay for inhibitors of Glutamate pyruvate transaminase 2 (GPT2). AID 1671188, 2021. Potency, µM (series often up to 57.7 µM), for the others: at the highest dose activity change, negative = inhibition, most hits filed as inhibitors. Recombinant GPT2, coupled pyruvate oxidase/HRP Amplex Red fluorescence. hit rate 0.25% among 100,000; note: nearly all actives have a fitted effect of over 60% in size
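Fluorescence read-out: pyruvate from GPT2 turnover coupled to pyruvate oxidase, HRP and Amplex Red (0.2mM ThPP, 0.2U/mL PO and HRP, 50uM Amplex final). Substrates 250uM a-KG, 2mM L-alanine; enzyme 10ng/uL; 30 min RT.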
HEK293 tox: Cytotoxic Profiling in HEK 293 Cell Line of Diverse Libraries Using Quantitative High-Throughput Screening | HEK 293 viability, ATP luminescence (CellTiter-Glo), 48-72 h | Potency, µM (highest dose often 115 µM), inactives show at the highest dose activity change, negative = cytotoxicity, usual class: inhibitors | AID 1345083, 2018 | hit rate 6.6% among 94,000; note: nearly all actives have a fitted effect of over 60% in size
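ATP-coupled CellTiter-Glo luminescence served as viability read-out, recorded 10 min after reagent addition at room temperature. HEK 293 cells, 250 cells/well, had been incubated with pintool-transferred compound for 48 or 72 hr at 37 degree Celsius.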
NIH3T3 tox: Cytotoxic Profiling in NIH 3T3 Cell Line of Diverse Libraries Using Quantitative High-Throughput Screening. hit rate 4.3% among 94,000. Potency, µM (highest dose often 96.7 µM), for the others: at the top dose activity change, negative = cytotoxicity, actives largely listed as inhibitors. NIH 3T3 viability, CellTiter-Glo ATP luminescence, 48-72 h. AID 1345082, 2018; note: nearly all actives have a fitted effect of over 55% in size
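ATP-dependent luminescence (CellTiter-Glo) served as the viability signal for NIH 3T3 cells treated with compound for 48 or 72 hr at 37 °C.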
Luciferase inh: Firefly luciferase inhibition profiling of diverse chemical library using quantitative high-throughput screening. purified P. pyralis luciferase, luminescence, biochemical. hit rate 2.5% among 76,000. Luciferin 4-monooxygenase (Photinus pyralis), P08659. AID 1347043, 2019. Potency, µM (titrated, usually from 115 µM), hits mostly inhibitors; note: nearly all actives have a fitted effect of over 65% in size
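Purified P. pyralis luciferase (10nM final) in 50mM Tris acetate pH 7.5, 10mM Mg acetate, 0.01% Tween-20, 0.05% BSA with 10uM D-luciferin and 10uM ATP. Compounds titrated qHTS. Luminescence imaged on CCD.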
hNpr1 antagonist: Natriuretic polypeptide receptor (hNpr1) antagonism - Primary qHTS; AID 1347048, 2019; HEK293 hNpr1 GloSensor cGMP, ANP-stimulated luminescence; Atrial natriuretic peptide receptor 1 (Homo sapiens), P16066; hit rate 1.6% among 76,000; Potency, µM (titrated, usually from 46.3 µM), inactives show at the top dose activity change, negative = inhibition, usual class: inhibitors; calls by dose curve; note: nearly all actives have a fitted effect of over 60% in size
Target sequence (P16066 whole entry, looked up): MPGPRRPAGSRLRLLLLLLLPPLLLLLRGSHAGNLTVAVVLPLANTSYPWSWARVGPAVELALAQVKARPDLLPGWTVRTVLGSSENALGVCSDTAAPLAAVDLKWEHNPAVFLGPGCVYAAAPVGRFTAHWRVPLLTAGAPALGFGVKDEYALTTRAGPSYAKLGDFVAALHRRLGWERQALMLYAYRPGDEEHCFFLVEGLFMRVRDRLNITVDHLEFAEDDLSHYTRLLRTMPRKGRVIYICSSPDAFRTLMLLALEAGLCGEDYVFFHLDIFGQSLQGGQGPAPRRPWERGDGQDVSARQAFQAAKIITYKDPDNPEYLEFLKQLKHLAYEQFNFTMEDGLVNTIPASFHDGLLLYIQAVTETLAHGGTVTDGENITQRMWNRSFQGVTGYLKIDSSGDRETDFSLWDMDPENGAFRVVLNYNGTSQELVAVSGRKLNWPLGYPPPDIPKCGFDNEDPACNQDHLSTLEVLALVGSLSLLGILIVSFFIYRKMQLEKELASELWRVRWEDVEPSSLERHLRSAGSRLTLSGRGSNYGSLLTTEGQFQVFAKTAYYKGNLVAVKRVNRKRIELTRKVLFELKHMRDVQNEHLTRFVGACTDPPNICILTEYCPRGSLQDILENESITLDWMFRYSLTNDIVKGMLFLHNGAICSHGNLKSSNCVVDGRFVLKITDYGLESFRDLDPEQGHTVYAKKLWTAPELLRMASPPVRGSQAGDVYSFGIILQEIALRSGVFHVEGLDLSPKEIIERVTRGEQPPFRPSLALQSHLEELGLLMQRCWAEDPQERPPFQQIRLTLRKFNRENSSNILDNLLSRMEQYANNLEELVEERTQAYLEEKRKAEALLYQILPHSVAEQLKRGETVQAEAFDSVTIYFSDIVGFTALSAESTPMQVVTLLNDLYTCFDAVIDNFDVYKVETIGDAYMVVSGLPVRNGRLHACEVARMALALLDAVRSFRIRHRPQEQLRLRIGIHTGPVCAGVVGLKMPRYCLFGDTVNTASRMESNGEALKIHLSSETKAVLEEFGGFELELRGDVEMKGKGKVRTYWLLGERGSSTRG
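Compound pre-incubated 30 min at room temperature on GloSensor-loaded HEK293 cells stably carrying hNpr1 and the pGS-40F cGMP biosensor. Stimulation uses hNppA at 0.1 nM final; luminescence is taken at baseline and 20 min post-agonist.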
* marks the source's active call; other numbers are inactive results; i = inactive; ? = inconclusive; nt = no result shown; ! = a repeat was not active; [ ] = another dose, or the depositor's remark. Unless noted, calls come from the whole dose curve; as a rule, active = well fitted curve in the direction sought with a large enough effect; inconclusive = small, poorly fitted or top-dose-only effect, or another doubt; inactive = no such curve, though single readings can be large; an effect the other way counts as inactive or inconclusive. % is set by controls: 0 for no effect and ±100 for the full control effect; potency is the fitted concentration of half-maximal effect.

SMILES	GPT2 inh	HEK293 tox	NIH3T3 tox	Luciferase inh	hNpr1 antagonist
O=C(c1ccccc1OCC1CCCN(C2CCCCCC2)C1)N1CCOCC1 (centres undefined)	i	-22%	-17%	i	-5%
COc1ccccc1Nc1ccnc(N2CCC(NC(=O)c3ccc(Cl)nc3)CC2)n1	-12%	?	-21%	nt	nt
O=C(c1nnc(CN2CCC(F)(F)CC2)n1-c1cccnc1)N1CCC[C@@H]1C(c1ccccc1)c1ccccc1	-28%	-24%	25µM*	i	-6%
Cc1ccc(N2CCC(NC(=O)Cc3cccc(F)c3)C2=O)cc1 (centres undefined)	i	25µM*	32µM*	i	7%
Cc1nn(-c2ccccc2)c2c1C(C(C)C)N(C1CN(C(=O)N(C)C)C1)C2=O (centres undefined)	nt	?	-26%	nt	nt
O=C1NCCCCCCN(Cc2cccc3[nH]ccc23)[C@H]2CCC[C@@H]12	?	?	?	i	-8%
COc1ccc(-c2cc(N3CCCN(C(=O)Cc4cccc(OC)c4)CC3)n[nH]2)cc1	?	?	-20%	i	1%
Cc1c(OCc2cccc(-c3ccc(C(=O)O)cc3)c2)cc2c(c1C)C(=O)C(C1CCCC1)C2 (centres undefined)	i	nt	nt	nt	nt
COc1ccccc1Nc1ccnc(N2CCCC(C(=O)N3CCCCC3)C2)n1 (centres undefined)	i	35µM*	35µM*	nt	nt
COc1ccc(-c2ccc(C(=O)Nc3ccccc3F)c(Cl)c2)nn1	nt	?	-26%	nt	nt
Cc1ccc(-c2cc3n(n2)CCCN(C(=O)CCc2cc(Cl)no2)C3)o1	i	i	-16%	nt	nt
COc1ccc(NC(=O)C2CCN(c3cc(C(F)(F)F)ncn3)CC2)cc1Cl	i	?	?	i	?
O=C1[C@@H]2C[C@@H](CN2C(=O)C2CC2)Oc2ccccc2N1Cc1ccccc1	3%[88.5 µM]	-13%[172 µM]	-1%[138 µM]	i	1%[70.6 µM]
O=[S+]([O-])(Nc1nncs1)c1ccc2c(c1)OCCN(Cc1cccs1)C2	i	-30%[172 µM]	25µM*	i	-10%[70.6 µM]
COc1ccc(C2=NOC3(CCN(Cc4ccc(F)cc4)C3)C2)cc1 (centres undefined)	i	79µM*	?	i	?
COc1ccc(C(=O)NCCn2ccn3nc(-c4cc(C)ccc4C)cc3c2=O)c(OC)c1	i	40µM*	?	i	-22%
COc1ccc(CCNC(=O)CCn2ccn3nc4c(c3c2=O)CCCC4)cc1OC	-1%	1%	i	i	2%
O=C(Nc1ccc2ncnc(N3CCCCC3)c2c1)c1ccc(F)c(F)c1	-9%	45µM*	?	i	-28%
Cc1nc(C(=O)N2CCCC(CCc3cccc(C(F)(F)F)c3)C2)c(C)o1 (centres undefined)	i	25µM*	?	i	-29%
C[S+](=O)([O-])N1CCNc2cnc(Nc3cccc(C(F)(F)F)c3)nc2C1	-18%[88.5 µM]	?	?	?	?
CC(=O)Nc1ccc(C(=O)NC2CCN(c3cc(-c4ccc(Cl)cc4)[nH]n3)CC2)cc1	-4%	32µM*	22µM*	i	-25%
CC(C)Nc1ncc(C(=O)NC2CC(=O)N(Cc3cccc(F)c3)C2)cn1 (centres undefined)	-26%	-29%	-7%	i	3%
Cc1cc(C)cc(-c2ccc(CN3CCCC3C(=O)NCCc3ccc(F)cc3)cc2)c1 (centres undefined)	i	45µM*	?	nt	nt
O=[S+]1([O-])NC2(CCCN(Cc3ccccc3)C2)CNc2ccccc21 (centres undefined)	-4%	?	-21%	i	9%
COc1cccc([S+](=O)([O-])N2CCC3(CC2)CC(=O)Nc2ccccc2O3)c1	i	50µM*	-16%	i	-3%
SMILES	GPT2 inh	HEK293 tox	NIH3T3 tox	Luciferase inh	hNpr1 antagonist
CNC(=O)c1cc(-c2ccc(CO)cc2)cc2c1OCCN2Cc1cccnc1	-1%[88.5 µM]	-3%[172 µM]	45µM*	i	10%[70.6 µM]
CC(=O)N1CCC2(CC1)OC(=O)N(Cc1ccccc1)C2(C)c1ccccc1 (centres undefined)	2%[88.5 µM]	-23%[172 µM]	25µM*	i	-1%[70.6 µM]
COc1cccc(Nc2ncc3c(n2)C(C)(C(=O)Nc2nc(C)cs2)CC3)c1 (centres undefined)	4%[88.5 µM]	50µM*	?	i	-27%[70.6 µM]
COc1ccccc1-c1ccc(CN2CCCCC2C(=O)NCC2CC2)cc1 (centres undefined)	nt	45µM*!	?	nt	nt
OCC1CN(Cc2ccc(F)cc2Cl)CC12CCNCC2 (centres undefined)	i	?	?	i	-4%
O=C(C1CC1)N1CCC2(CC1)CC(c1cccc(C(F)(F)F)c1)=NO2	nt	56µM*	?	nt	nt
COc1ccc(F)cc1-c1cccc(C(=O)NCCNC(=O)c2ccc(Cl)cc2)c1	2%	45µM*	?	nt	nt
O=S(=O)(c1cccs1)N1CCCCC1c1nc(CCOCC2CC2)no1 (centres undefined)	-12%	?	-38%	i	-8%
Cc1ccc(NC(=O)c2ccc3c(c2)N(C)C2CCCCCN2C3=O)cc1 (centres undefined)	i	?	?	?	3%
COc1ccccc1-c1cccc(C(=O)N2CCN(C(=O)c3ccc(C)cc3)CC2)c1	i	40µM*	?	nt	nt
CN1C(=O)CO[C@H](c2ccc(NC(=O)c3cccc(C#N)c3)cc2)[C@H]1CO	i	-10%[172 µM]	-6%[174 µM]	i	5%[70.6 µM]
CCc1ccccc1NC(=O)CN1C(=O)C(c2ccccc2)=NC12CCCCCC2	2%	?	?	i	0%
O=C(NCc1cc2n(n1)CCNC2)c1cc2c(s1)CCCCC2	-12%	-2%	i	32µM*	3%
CN1CCN(C(=O)c2ccc(-c3ccc(N4CCSCC4)nc3)cc2)CC1	i	?	?	35µM*	-29%
O=C(Cc1ccc(N(Cc2ccccc2)C(=O)c2ccco2)cc1)NCCc1ccccc1	i	50µM*	?	i	-6%
Cc1noc(C)c1-c1cc2c(c(-c3ccccc3Oc3ccccc3)c1)C(=O)N(C)C2	?	?	13µM*	i	-23%[70.6 µM]
COc1cc(F)ccc1-c1cnc2n[nH]c(-c3sccc3C)c2n1	0%[88.5 µM]	45µM*	?	i	-10%[70.6 µM]
COCC(=O)NC1CCC12CCN(C(=O)CC(C)C)CC2 (centres undefined)	-9%	2%	-12%	nt	nt
CC(C)Oc1ccc(CN2CCC(C)(c3noc(C4CCOCC4)n3)CC2)cc1	i	-14%	0%	i	1%

Assay outcomes deposited in PubChem by National Center for Advancing Translational Sciences (NCATS).
